# Experimental data published in PubChem BioAssay (Tox21).
# Records with an inconclusive call do not appear. Active and inactive are the calls of the source. Calls come from the whole dose curve; as a rule, active = well fitted cell-killing curve with a large enough effect in the repeat runs; inconclusive = weak or mixed curves, or effect the other way; inactive = flat fitted curve, though single readings scatter.
# Test: qHTS assay to identify small molecule that activate the aryl hydrocarbon receptor (AhR) signaling pathway - cell viability counter screen (AID 743086); note: nearly all actives have a fitted effect of over 45% in size;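 for viability change, negative = cytotoxic: HepG2 liver cells carrying the AhR DRE luciferase reporter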
# Conditions: HepG2-AhR-luc viability, CellTiter-Fluor, 24 h; series mostly up to 70.3 µM; viability change, negative = cytotoxic: at the top concentration
# Description: U.S. Tox21 Program National Center for Advancing Translational Sciences [NCATS] NIH Chemical Genomics Center [NCGC] U.S. Environmental Protection Agency [EPA] National Institutes of Environmental Health Sciences [NIEHS] National Toxicology Program [NTP] U.S. Food and Drug Administration [FDA] Tox21 Assay overview: The Aryl hydrocarbon Receptor (AhR), a member of the family of basic helix-loop-helix transcription factors, is crucial to adaptive responses to environmental changes. AhR mediates cellular responses to environmental pollutants such as aromatic hydrocarbons through induction of phase I and II enzymes but also interacts with other nuclear receptor signaling pathways A cell based HepG2-AhR-luc assay (HG2L7.5c1 cell line, developed by Dr. Michael S. Denison, University of California at Davis) was used to assess the activation of AhR. HepG2 (human hepatocellular carcinoma) cells were stably transfected with an Ah receptor-responsive firefly luciferase reporter gene plasmid containing 20 dioxin responsive elements and luciferase reporter gene. Increased luciferase activity can be used to identify the compounds that induce AhR activation. The cytotoxicity of the compounds screened against the HepG2-AhR-luc cell line was tested in parallel by measuring the cell viability using CellTiter-Fluor assay in the same wells.
# Tox21 Assay Protocol Summary: 4000 cells in 5 uL/well were dispensed into white wall/solid bottom 1536-well plates using a Multidrop Combi (Thermo Fisher Scientific Inc., Waltham, MA) dispenser. After the assay plates were incubated at 37C for 5 h, 23 nL of compound or DMSO vehicle was transferred to the assay plates by a pintool station (Kalypsys, San Diego, CA). The plates were incubated at 37C for 24 hr. For cell viability measurement, 1 ul/well of CellTiter-Fluor reagent (Promega, Madison, WI) was added into the assay plates using a Flying Reagent Dispenser (FRD) (Aurora Discovery, CA),and then the assay plates were incubated at 37C for 30 min. The fluorescence intensity in the plates was measured using a ViewLux plate reader (PerkinElmer, Shelton, CT), followed by the addition of 4 uL of ONE-Glo Luciferase Assay reagent (Promega) using an FRD (Aurora Discovery). After the assay plates were incubated at room temperature for 30 min, luminescence intensity was measured using a ViewLux plate reader (Perkin Elmer).
# % is set by controls: 0 for no effect and ±100 for the full control effect; potency is the fitted concentration of half-maximal effect.
SMILES,Potency,"viability change, negative = cytotoxic"
CC[C@H](C)C(=O)O[C@H]1C[C@H](O)C=C2C=C[C@H](C)[C@H](CC[C@@H](O)C[C@@H](O)CC(=O)O)[C@H]21,inactive,–
C=CC(OCC)OCC,–,0.609% (inactive)
CCN(C)C(=O)Oc1cccc([C@H](C)N(C)C)c1,–,0.905% (inactive)
COC(=O)[C@@H]1[C@H]2C[C@H]3c4[nH]c5ccccc5c4CCN3C[C@@H]2CC[C@@H]1O,–,-15.5% (inactive)
CNS(=O)(=O)CCc1ccc2[nH]cc(C3CCN(C)CC3)c2c1,–,-18.8% (inactive)
CCCCCCCCCC(C)=O,–,-3.75% [at 95 µM] (inactive)
CCCOC(=O)C(C)O (stereo not given),–,14.9% [at 95 µM] (inactive)
CC1COc2ccccc2N1 (stereo not given),–,5.02% (inactive)
CC(C)CCCC(C)(C)O,–,9.43% (inactive)
CCC(C)(CCC(C)C)C(=O)O (stereo not given),–,13.4% (inactive)
CC(C)c1ccc2cc(C(C)C)ccc2c1,–,-3.02% (inactive)
CC(=O)N[C@@H](CCC(=O)O)C(=O)O,–,-6.17% (inactive)
O=C(CCN1CCN(CCO)CC1)N1c2ccccc2Sc2ccc(C(F)(F)F)cc21,21.1 µM (active),–
CC(C)N(c1ccccc1)C(C)C,–,15.2% (inactive)
N#Cc1ccc(C(=O)O)cc1,–,-1.27% (inactive)
Cc1ccccc1N=O,–,-1.48% [at 95 µM] (inactive)
O=C(Nc1ccc(Cl)c(Cl)c1)C1CC1,–,-3.55% (inactive)
Oc1cn2c(n1)Nc1ccc(Cl)c(Cl)c1C2,inactive,–
CCO[Si](CCCS)(OCC)OCC,–,-16.2% (inactive)
BrCCCCCBr,–,-4.37% [at 95 µM] (inactive)

SMILES,Potency,"viability change, negative = cytotoxic"
COc1ccc(Br)c(C)c1,–,-7.04% [at 95 µM] (inactive)
Cc1cc2cc3c(C)cc(=O)oc3c(C)c2o1,–,0.901% [at 32.5 µM] (inactive)
C=C1CC/C=C(\C)CC[C@@H]2[C@@H]1CC2(C)C,–,-3.77% (inactive)
CC(=O)CCCCn1c(=O)c2c(ncn2C)n(C)c1=O,–,0.345% [at 32.5 µM] (inactive)
COc1ccc(C2CNC(=O)C2)cc1OC1CCCC1 (stereo not given),–,-2.2% [at 32.5 µM] (inactive)
CC(=O)c1ccc2c(c1)Cc1ccccc1-2,–,15.5% (inactive)
CC(=O)Nc1cccc(C)c1,–,-1.38% [at 95 µM] (inactive)
CC1(C)S[C@@H]2[C@H](N=CN3CCCCCC3)C(=O)N2[C@H]1C(=O)O,–,-0.487% (inactive)
On1nnc2ccccc21,–,-2.95% (inactive)
CC(=O)NCCCCCC(=O)O,–,4.99% (inactive)
O=C1O[C@@H]2[C@@H](O)[C@H](O)O[C@@H]2[C@H]1O,inactive,–
CCCC(=O)C(C)=O,–,1.71% (inactive)
Cc1ccccc1OCC(O)CO (stereo not given),–,19.5% (inactive)
CC(C)(C)NC(N)=O,–,4.05% (inactive)
CCCCC(CC)COCCO (stereo not given),–,12.4% (inactive)
CN(CCOc1ccc(NS(C)(=O)=O)cc1)CCc1ccc(NS(C)(=O)=O)cc1,–,-15.9% (inactive)
CN(C)CCOCCO,–,18.3% (inactive)
Brc1ccc(-c2ccccc2)cc1,–,-10.1% (inactive)
CC(C)(C)c1n[nH]c(=S)n(N)c1=O,–,1.99% (inactive)
Cc1cc(NC(=O)C2=C(O)c3ccccc3S(=O)(=O)N2C)no1,–,-8.94% (inactive)
